MITF primary: human MITF inhibition, primary screen | inhibition, % at 2.6 µM | AID 1259374 | AlphaScreen MITF homodimerization, bead proximity signal | 650,000 tested, 0.91% active; in the data active means inhibition above about 50%;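 further: 0% = vehicle wells with protein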
GPR151 ag: activators of human GPR151; activation, % at 11.2 µM; PathHunter beta-arrestin GPR151 cells, luminescence; 650,000 tested, 1% active; AID 1508602; Q8TDV0; in the data active means activation above about 4.9%;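 further: 0% = median of compound wells and 100% = cells with positive control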
TEAD-YAP inh: TEAD-YAP interaction inhibition; HEK-TIYL cells, TEAD-Gal4/YAP UAS-luciferase luminescence; inhibition, % at 9.12 µM; 640,000 tested, 1.4% active; AID 1259422; in the data active means inhibition above about 32%;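 further: 0% = median of test compound wells and 100% = reference inhibitor wells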
FBW7 activator: activators of human E3 ligase FBW7; Q969H0; AlphaScreen FBW7–phospho-cyclin E peptide binding, activator screen; normalized activity (activation), % at 26.1 µM; AID 1259310; 650,000 tested, 0.13% active; in the data active means normalized activity above about 1.9%;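 further: purified mutant Fbw7 with reduced substrate affinity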
Starred values were filed as active, the others as inactive; / = not tested or not shown. Most compounds without a hit are left out; they make up all but 3.4% or so of the library.

SMILES	MITF primary	GPR151 ag	TEAD-YAP inh	FBW7 activator
CCOc1ccc(NC(=O)C2=C(C)NC(=O)NC2c2ccc(C)cc2)cc1 (stereo unspecified)	-17	-1	33*	0
COc1cccc(C(=O)N(Cc2ccc(C)cc2)C2CCS(=O)(=O)C2)c1 (stereo unspecified)	-1	-1	1	0
COc1cc(/C=c2\sc3nc4c(C)c(C)ccc4n3c2=O)ccc1OC(C)C(=O)O (stereo unspecified)	1	0	0	0
COC(=O)COc1ccc(NS(=O)(=O)c2ccc(NC(C)=O)cc2)cc1	9	-1	4	1
CCC(=O)NC(c1cccs1)c1ccc2ccccc2c1O (stereo unspecified)	-1	1	-7	1
CC(=O)C(C(C)=O)C1=C(Cl)C(=O)C(=O)c2ccccc21	0	0	84*	-1
CCCOC(=O)C1=C(C)NC2=C(C(=O)CC(c3ccc(OC)c(OC)c3)C2)C1c1ccccc1F (stereo unspecified)	-11	3	41*	0
Cc1cc(-c2ccc(S(=O)(=O)N3CCc4ccccc43)cc2)on1	15	-1	58*	0
CN(C)c1cccc(CNC2CCN(CCc3cccs3)CC2)c1	18	-1	0	0
COC(=O)c1ccccc1NC(=O)c1cccc(Cl)c1	17	0	-2	0
CCN(CC)CCNc1cc(C)nc2c1C(=O)C(=O)C=C2N1CCCCC1	9	0	94*	0
O=C(Nc1nnc(-c2ccc3c(c2)OCCO3)o1)c1ccccc1Oc1ccccc1	1	-1	9	0
CCOc1ccc(S(=O)(=O)N2c3ccccc3CC2C)cc1 (stereo unspecified)	4	1	52*	0
CCOc1ccccc1NC(=O)NNC(=O)c1sc2ccccc2c1Cl	14	-1	5	0
Cc1ccc2c(c1)-c1c(ssc1=S)C(C)(C)N2C(=O)CN1CCC(C)CC1	26	2	-5	-1
O=C(N/N=C\c1ccc(O)cc1O)c1ccccn1	65*	-5	17	-1
COc1ccc(/C=C/C(=O)N2CCc3ccccc32)cc1	8	-7	74*	0
CCOC(=O)c1c(NC(=O)c2ccccc2Br)sc2c1CCC2	-4	0	-2	0
Cc1ccccc1NCC(O)CN=C(N)N (stereo unspecified)	-6	0	10	0
O=C(O)C(Cc1ccccc1)N1C(=O)C2CCCCC2C1=O (stereo unspecified)	-4	0	6	2.6*
N[C@H](Cc1cccc(Cl)c1)c1nc2ccc(-c3cn[nH]c3)cc2c(=O)[nH]1	-9	0	69*	-1
CCN(CCO)c1ccc(NC(=S)Nc2ccccc2F)cc1	8	-9	66*	0
CCCN1C(=O)C2CC(C)=C(C)CC2C1=O (stereo unspecified)	5	-1	-4	0
Cc1ccc(C(=O)N2CCCC(CNC(=O)C3(c4ccc(Cl)cc4)CC3)C2)s1 (stereo unspecified)	-15	-1	5	0
COc1ccc(/C(N)=N/OC(=O)c2ccc(C)cc2Cl)cc1	3	0	-15	0
SMILES	MITF primary	GPR151 ag	TEAD-YAP inh	FBW7 activator
COC(=O)c1ccccc1Oc1ncnc(Oc2ccccc2C(=O)OC)c1[N+](=O)[O-]	0	1	15	0
COc1cccc(/C=N/NC(=O)C(=O)Nc2cccc(C(F)(F)F)c2)c1O	6	1	59*	-3
Cc1ccc(C)c(NC(=O)CCC(=O)OCC(=O)c2ccc(Br)cc2)c1	-8	3	-3	0
O=C(CSc1ncccc1C(=O)O)Nc1ccc2c(c1)OCCO2	-1	0	63*	0
Cc1sc(NC(=O)CC(c2ccccc2)c2ccccc2)c(C(N)=O)c1C	1	3	40*	0
O=C(c1cc(COc2ccc3ncccc3c2)on1)N1CCC(N2CCSCC2)CC1	-10	1	43*	0
CC(=O)Nc1ccc(NC(=O)c2ccc3nc(Nc4ccc(-n5ccnc5)cc4)sc3c2)cc1	4	-2	-3	0
CC1CCc2c(sc3nnn(CC(=O)NCc4cccs4)c(=O)c23)C1 (stereo unspecified)	8	1	43*	0
COc1cccc(/C=C2/NC(=S)NC2=O)c1O	-2	0	41*	0
CC(C)(C)c1cc(C(F)(F)F)c2c(N)c(C(=O)O)sc2n1	-24	1	-5	0
CCC(C)c1ccccc1NC(=O)c1nc2nccc(C)n2n1 (stereo unspecified)	16	-2	-1	0
O=C(CC1CCCCC1)Nc1nnc2n1CCS2	19	1	-4	3.1*
O=C(CCl)NC(C1CCCCC1=O)C(Cl)(Cl)Cl (stereo unspecified)	-17	0	42*	0
O=C(/C=C/Nc1ccccc1I)c1ccccn1	9	-5	80*	0

High-throughput results from PubChem BioAssay.
